Source: PubChem
In the library only some 1.8% were active in any assay of this set; here they are far more common.
GCN5L2 inh = inhibitors of human GCN5L2 histone acetyltransferase. Q92830. GCN5L2 HAT assay, ThioGlo1 CoA-SH fluorescence. Potency, µM (highest dose often 58.9 µM), for inactives: top-dose activity change, negative = inhibition, actives largely listed as inhibitors. 390,000 tested, 0.21% active. AID 504327; further: potency means the concentration at half of the fitted maximal effect; on the % scale 0 is the no-effect control and ±100 the full control effect
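Free CoA generated was detected with ThioGlo1 (50uM) fluorescence at Ex340nm/Em540nm, read immediately and after 20 min at room temperature. Enzyme, 20 nM in HEPES pH 7.5 buffer, saw compounds 15 min before adding 75uM H3(1-25) peptide and 70uM acetyl-CoA.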
rTrxR1 inhibitor = inhibitors of rat thioredoxin reductase 1. recombinant rTrxR1, NADPH fluorescence consumption, selenite substrate. Potency, µM (doses to about 114 µM), without a hit: at the highest dose activity change, negative = inhibition, most hits filed as inhibitors. O89049. 390,000 tested, 1% active. AID 588453; further: potency means the concentration at half of the fitted maximal effect; on the % scale 0 is the no-effect control and ±100 the full control effect; nearly all actives have a fitted effect of over 65% in size
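Rat TrxR1 (90 nM in the dispensed reagent) was pre-reduced with 400 uM NADPH for 5 min at room temperature, then incubated with compound for 15 min. After 400 uM selenite was added, NADPH fluorescence (Ex 340/Em 450 nm) was followed for 8 min.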
TrxR1 substrate = substrates of rat thioredoxin reductase 1 | purified TrxR1 substrate turnover, NADPH consumption readout | O89049 | Potency, µM (titrated, usually from 114 µM), for the others: top-dose activity change, negative = substrate turnover | 390,000 tested, 0.01% active; further: potency means the concentration at half of the fitted maximal effect; on the % scale 0 is the no-effect control and ±100 the full control effect; nearly all actives have a fitted effect of over 50% in size
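Rat TrxR1, dispensed at 90 nM, was prereduced with 400 uM NADPH (final) for 5 min at ~22 deg C, then incubated with compound 15 min before 400 uM selenite. A first-read NADPH fluorescence drop versus no-compound background flagged substrates.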
VDR inhibitor = blocks the human vitamin D receptor; Potency, µM, without a hit: max response, negative = inhibition, usual class: inhibitors; 400,000 tested, 0.93% active; VDR-SRC2-3 peptide fluorescence polarization, 2 h; AID 504847; P11473; further: potency means the concentration at half of the fitted maximal effect; on the % scale 0 is the no-effect control and ±100 the full control effect
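Two reagent solutions held at 4 deg C in the dark were dispensed, compounds pinned at 23 nl, and the mixture incubated 2 h at room temperature. Read-out: fluorescence polarization of VDR–SRC2-3 peptide binding.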
USP1 UbRho = validation of human USP1/UAF1 inhibitors. Ub-Rhodamine cleavage, fluorescence kinetic read. 50 tested, 50% active. Potency, µM (doses to about 56.8 µM), for inactives: at the highest dose activity change, negative = inhibition, hits mostly inhibitors. AID 540327. shares compounds with VDR inhibitor
Target sequence (O94782 whole entry, looked up): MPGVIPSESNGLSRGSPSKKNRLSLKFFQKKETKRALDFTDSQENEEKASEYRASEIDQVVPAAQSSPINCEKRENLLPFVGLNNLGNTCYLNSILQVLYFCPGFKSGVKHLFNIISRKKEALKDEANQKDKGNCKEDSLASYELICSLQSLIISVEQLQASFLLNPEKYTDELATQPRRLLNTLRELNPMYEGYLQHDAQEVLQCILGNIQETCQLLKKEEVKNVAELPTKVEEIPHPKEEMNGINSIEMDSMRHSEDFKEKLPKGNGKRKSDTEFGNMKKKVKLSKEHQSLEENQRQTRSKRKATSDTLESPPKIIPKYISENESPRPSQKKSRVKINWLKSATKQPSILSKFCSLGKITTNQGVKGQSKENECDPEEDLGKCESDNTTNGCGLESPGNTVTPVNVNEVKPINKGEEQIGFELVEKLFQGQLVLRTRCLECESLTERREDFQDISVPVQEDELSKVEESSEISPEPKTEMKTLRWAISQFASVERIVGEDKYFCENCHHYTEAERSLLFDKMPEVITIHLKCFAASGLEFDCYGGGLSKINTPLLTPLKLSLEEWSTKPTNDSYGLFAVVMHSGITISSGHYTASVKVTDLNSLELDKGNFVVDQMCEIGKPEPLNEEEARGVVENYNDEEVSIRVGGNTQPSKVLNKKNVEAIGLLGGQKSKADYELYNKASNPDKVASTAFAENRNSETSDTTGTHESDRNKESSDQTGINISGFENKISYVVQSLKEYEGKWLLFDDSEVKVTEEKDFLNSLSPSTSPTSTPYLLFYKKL
VDR confirm = confirmation of human vitamin D receptor inhibitors. shares compounds with VDR inhibitor. VDR-coactivator inhibition assay, qHTS confirmation. Potency, µM, usual class: inhibitors. 840 tested, 89% active; further: potency means the concentration at half of the fitted maximal effect
VDR FP fluor = confirmation of human VDR-coactivator binding inhibitors, fluorescein label; shares compounds with VDR inhibitor; Potency, µM (titrated, usually from 57.1 µM), for inactives: at the highest dose activity change, negative = inhibition, hits mostly inhibitors; 840 tested, 48% active; VDR-coactivator binding, fluorescein fluorescence polarization; further: potency means the concentration at half of the fitted maximal effect
VDR bla = VDR (human) inhibition, cell-based beta-lactamase validation; AID 602202; 840 tested, 23% active; Potency, µM (highest dose often 46.1 µM), for inactives: at the top dose activity change, negative = inhibition, actives largely listed as inhibitors; VDR beta-lactamase reporter cells, FRET ratio; cells co-treated with VDR agonist LG190178; shares compounds with VDR inhibitor; further: potency means the concentration at half of the fitted maximal effect; on the % scale 0 is the no-effect control and ±100 the full control effect
VDR viability = cytotoxic in counter-screen for VDR inhibitors | shares compounds with VDR inhibitor | cytotoxicity counter-screen, cell viability, qHTS | Potency, µM (series often up to 48.3 µM), for inactives: top-dose activity change, negative = cytotoxicity, actives largely listed as cytotoxic | 840 tested, 18% active | AID 602204;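 further: potency means the concentration at half of the fitted maximal effect; plate controls were DMSO for no effect and high-concentration cycloheximide for full effect; nearly all actives have a fitted effect of over 75% in size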
Starred values were filed as active, the others as inactive; [ ] = dose if it differs, or a comment. The call rests on the fitted dose curve; in most records, active means well fitted curve in the direction sought with a large enough effect; inconclusive means small, poorly fitted or top-dose-only effect, or another doubt; inactive means no such curve, though single readings can be large; an effect the other way counts as inactive or inconclusive.

Screening O=C(c1ccccc1)C(CCC(CN1CCOCC1)C(=O)c1ccccc1)CN1CCOCC1 (configuration not stated) returned GCN5L2 inh -1%, rTrxR1 inhibitor inconclusive, TrxR1 substrate -3%, VDR inhibitor inconclusive, VDR confirm inconclusive, VDR FP fluor inconclusive, VDR bla 21µM* and VDR viability 29%.
Screening CCCN[C@@H](C)C(=O)Nc1ccccc1C returned GCN5L2 inh 8%[21.4 µM] and VDR inhibitor 14%.
Screening COc1cc(/C=C2/C(=O)c3cccc([N+](=O)[O-])c3C2=O)c(Br)cc1O returned GCN5L2 inh inconclusive, rTrxR1 inhibitor 28µM*, TrxR1 substrate -16%, VDR inhibitor 20µM*, VDR confirm 7.5*, VDR FP fluor 3.2µM*, VDR bla inconclusive and VDR viability inconclusive.
`CCOC(=O)c1cc(-c2ccccc2)sc1NC(=O)c1ccc(OC)cc1` gave GCN5L2 inh 13%, rTrxR1 inhibitor -22%, TrxR1 substrate 3%, VDR inhibitor 50µM*, VDR confirm 30*, VDR FP fluor 13µM*, VDR bla 15% and VDR viability -28%.
S=C(NCCCc1cnc[nH]1)NCCCN(Cc1ccc(Cl)cc1)c1ccc(Br)cc1 was read as rTrxR1 inhibitor 1%, TrxR1 substrate -8% and VDR inhibitor 3%.
Cc1ccc(-n2nnnc2C(Cl)(Cl)c2nnnn2-c2ccc(C)cc2)cc1 was read as GCN5L2 inh -7%, rTrxR1 inhibitor -23%, TrxR1 substrate -11%[57.1 µM], VDR inhibitor 6.3µM*, VDR confirm 3.4*, VDR FP fluor inconclusive, VDR bla inconclusive and VDR viability inconclusive.
CC(CCC(C)[n+]1cccc(Br)c1)[n+]1cccc(Br)c1 (configuration not stated) was read as rTrxR1 inhibitor -5% and TrxR1 substrate 7%.
For O=C(O)C(Cc1ccccc1)N1C(=O)/C(=C/c2ccccc2)SC1=S (configuration not stated) the results were GCN5L2 inh -10%, rTrxR1 inhibitor -20%, TrxR1 substrate -16% and VDR inhibitor inconclusive.
Screening COc1cc2nc(NC3CCN(Cc4ccccc4)CC3)nc(N3CCCN(C)CC3)c2cc1OC returned rTrxR1 inhibitor -11% and TrxR1 substrate 26%.
For CS(=O)(=O)N1CCC2(CC1)CN(c1ccc(-c3ccccc3)cc1)C2 the results were GCN5L2 inh -6% and VDR inhibitor 5%.
For Cc1c([N+](=O)[O-])cnc2ccccc12 the results were rTrxR1 inhibitor 17% and TrxR1 substrate 1%.
For CCOC(=O)c1nn(-c2ccccc2C)c(=O)c2c(N)scc12 the results were GCN5L2 inh -27%, rTrxR1 inhibitor 41%[57.1 µM], TrxR1 substrate 6%[57.1 µM], VDR inhibitor 35µM*, VDR confirm inconclusive, VDR FP fluor inconclusive, VDR bla 21% and VDR viability -27%.
For Cc1cccc(-c2nc(CS(=O)CC(=O)NC3CCCCC3)c(C)o2)c1 (configuration not stated) the results were GCN5L2 inh -1%, rTrxR1 inhibitor -7%, TrxR1 substrate 0% and VDR inhibitor -2%.
O=C1ON=C(c2ccccc2)/C1=C/c1ccc(OS(=O)(=O)c2ccccc2)cc1 was read as GCN5L2 inh inconclusive, rTrxR1 inhibitor 2.8µM*, TrxR1 substrate -17%, VDR inhibitor inconclusive, VDR confirm 3.5*, VDR FP fluor 3.2µM*, VDR bla 2% and VDR viability 8%.
For COc1ccc2c(c1OC)C(Cc1ccccc1)N1CCc3cc4c(cc3C1=C2)OCO4 (configuration not stated) the results were GCN5L2 inh inconclusive, VDR inhibitor 32µM* and USP1 UbRho 42µM*.
O=C(CCCSc1ccc(Cl)cc1)Nc1cc(S(=O)(=O)N2CCOCC2)ccc1O was read as GCN5L2 inh -29%, rTrxR1 inhibitor -10%, TrxR1 substrate -10%, VDR inhibitor inconclusive, VDR confirm 4*, VDR FP fluor 3.2µM*, VDR bla -6% and VDR viability -9%.
`O=Cc1cccc(C=O)c1` gave rTrxR1 inhibitor 9% and TrxR1 substrate -2%.
For O=C(Nc1cccc(S(=O)(=O)NC2=NCCCCC2)c1)c1cc(-c2ccncc2)nc2ccccc12 the results were GCN5L2 inh -26%, rTrxR1 inhibitor 9%[57.1 µM], TrxR1 substrate -6% and VDR inhibitor -23%.
For COc1cc(C(=O)N(CCCN(C)C)c2nc3c(OC)cccc3s2)cc(OC)c1OC the results were GCN5L2 inh -4%, rTrxR1 inhibitor -10%, TrxR1 substrate -10% and VDR inhibitor 0%.
`Cc1ccc(C(=O)N2C(=S)C(c3ccc(F)cc3)=NC23CCN(C)CC3)cc1` gave GCN5L2 inh -1%, rTrxR1 inhibitor 20µM*, TrxR1 substrate -10%, VDR inhibitor inconclusive, VDR confirm 18*, VDR FP fluor 22µM*, VDR bla 26µM* and VDR viability inconclusive.
CCOc1ccccc1NC(=O)c1nc(S(=O)(=O)Cc2cccc(C)c2)ncc1Cl was read as GCN5L2 inh -6%, rTrxR1 inhibitor 7.1µM*, TrxR1 substrate -9%, VDR inhibitor 16µM*, VDR confirm 8.4*, VDR FP fluor inconclusive, VDR bla 3.3µM* and VDR viability 7.3µM*.
For Nc1cccnc1S(=O)(=O)c1ccccc1 the results were GCN5L2 inh 0%, rTrxR1 inhibitor 10%, TrxR1 substrate 6% and VDR inhibitor 11%.
